Here are results for ten molecules from ChEMBL document CHEMBL1157539, “Thousands of chemical starting points for antimalarial lead identification” (Nature, 2010).

Holding throughout (assay type): functional
In assay [1] the test system is Plasmodium falciparum. The assay can be described thus: GSK_TCMDC: Inhibition of Plasmodium falciparum 3D7 in whole red blood cells, using parasite LDH activity as an index of growth. Test compounds present at 2uM.
The test system of assay [2] is Plasmodium falciparum. The assay can be described thus: GSK_TCMDC: Inhibition of Plasmodium falciparum Dd2 in whole red blood cells, using parasite LDH activity as an index of growth. Test compounds present at 2uM.
Another assay deals with HepG2. The assay can be described thus: GSK_TCMDC: Percent inhibition of human HepG2 cell line. Test compounds present at 10uM.

For `Cc1cccc2nc(-c3ccc(-c4ccc(CNCc5cnn(-c6ccccc6)n5)cc4)s3)[nH]c12.O=C(O)C(F)(F)F`, the Inhibition is 97% in the assay on Plasmodium falciparum [1], 48% with Plasmodium falciparum [2] and 16% in the assay with HepG2.
For `CCc1ccc(NC(=O)c2ccc(CN3CCCN(CC4CCCCC4)CC3)cc2)cc1.O=C(O)C(F)(F)F`, the values for the Inhibition in the assay on Plasmodium falciparum [1], in the assay on Plasmodium falciparum [2] and in the assay on HepG2 were 96%, 48% and 48%, respectively.
With `O=C(Nc1ccc(-c2cccc(-c3nc4cc(C(F)(F)F)ccc4[nH]3)c2)cc1)Nc1ccc(Cl)c(Cl)c1`, the Inhibition in the assay on Plasmodium falciparum [1] is listed as 98%; in the assay on Plasmodium falciparum [2], 23%; with HepG2, 42%.
For the molecule `Cc1ccc(-n2c(=O)c3c(n4c(SC(C)C)nnc24)-c2ccccc2CC32CCCCC2)cc1`, the Inhibition with Plasmodium falciparum [1] stood at 95%; with Plasmodium falciparum [2], 88%; in the assay with HepG2, 8%.
With `CN(C)c1ccc(-c2ccc(C(=O)NC3CCN(Cc4ccc(C(C)(C)C)cc4)CC3)s2)cc1.O=C(O)C(F)(F)F`, the values for the Inhibition in the assay with Plasmodium falciparum [1], with Plasmodium falciparum [2] and in the assay with HepG2 were 95%, 59% and 35%, respectively.
As to `C=CC[C@H](NC(=O)c1ccc(NS(=O)(=O)c2ccc3nc(N)[nH]c(=O)c3c2)cc1)C(=O)OCCCC`, the Inhibition with Plasmodium falciparum [1] stood at 97%; in the assay on Plasmodium falciparum [2] it was 2%; in the assay with HepG2, 61%.
In the case of `O=C(C=Cc1ccc(Cl)c(Cl)c1)NCCCCCN1CCCC(CCCNC(=O)C2CC2c2ccccc2)C1` (stereo not given), the Inhibition is 85% in the assay on Plasmodium falciparum [1], 5% in the assay on Plasmodium falciparum [2] and 48% in the assay with HepG2.
The corresponding values for `CCCn1c(Sc2ccc(C#N)c([N+](=O)[O-])c2)nnc1-c1ccc(Cl)cc1` are 96%, 95% and 12%.
Take `O=C(Cc1ccc(NC(=O)c2ccc(O)c(-c3ccc(Cl)c(Cl)c3)c2)cc1)NCCN1CCCCC1`: the Inhibition in the assay on Plasmodium falciparum [1] amounted to 95%; in the assay on Plasmodium falciparum [2] it was 63%; in the assay with HepG2, 12%.
`COc1cc(NC(=O)/C=C/c2cc3ccccc3n2C)ccc1OCCN(C(C)C)C(C)C.Cl`: the Inhibition in the assay on Plasmodium falciparum [1] amounted to 99%; in the assay on Plasmodium falciparum [2] it was 68%; in the assay with HepG2, 16%.

By Inhibition is commonly meant the relative decrease from the control value, in per cent. A low value points to a response near the control.
